Source: ChEMBL document CHEMBL3988442, “University of Dundee, Small-Polar-MMV Screening Library” (2021)
About 420 (0.61%) of roughly 69,000 compounds showed an effect of 50% or more. Shown is part of a subset that was picked to be rich in strong results.

These compounds were tested against T1, Histidine--tRNA ligase (Leishmania infantum) (UniProt A4I591) (assay: Leishmania infantum Histidine tRNA synthetase (LdHisRS)). Settings: 30 µM.
T1 sequence (whole entry): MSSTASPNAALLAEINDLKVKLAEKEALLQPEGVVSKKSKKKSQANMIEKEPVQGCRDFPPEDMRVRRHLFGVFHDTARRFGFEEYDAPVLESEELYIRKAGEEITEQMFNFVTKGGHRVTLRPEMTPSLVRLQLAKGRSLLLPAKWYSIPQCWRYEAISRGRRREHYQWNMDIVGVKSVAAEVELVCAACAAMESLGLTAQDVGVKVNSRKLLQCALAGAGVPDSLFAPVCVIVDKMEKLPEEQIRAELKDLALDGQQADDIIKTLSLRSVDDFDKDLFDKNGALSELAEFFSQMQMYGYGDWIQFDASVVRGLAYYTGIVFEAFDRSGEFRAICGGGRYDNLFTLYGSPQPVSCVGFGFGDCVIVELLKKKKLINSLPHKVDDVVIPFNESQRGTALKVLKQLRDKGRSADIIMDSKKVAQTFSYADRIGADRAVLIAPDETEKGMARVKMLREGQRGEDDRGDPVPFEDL
Type: functional
Parameters: scale not given: in the data most compounds retested in dose-response had high values
`O=C1[C@H]2CN(Cc3ccccn3)C[C@H]2CN1c1ccsc1` was tested, and the Percent Effect was 6.42%. In the case of `COc1ccc2c(c1)c(C(=O)Nc1nnn[nH]1)cn2C(C)C`, the Percent Effect is reported as 52.1%. `CNC(=O)[C@H]1C[C@@H]2CN(c3cc(OC)ncn3)C[C@@H]2N1C(C)C` showed a Percent Effect of -7.02%. Work on `COc1ccc2c(c1)c(C(=O)Nc1n[nH]c(C(C)C)n1)cn2C(C)C` yielded a Percent Effect of 22.9%. Work on `c1cc(COC[C@]23COC[C@H]2CN(Cc2ccsc2)C3)ccn1` yielded a Percent Effect of 10.1%. `Clc1cc(CN2CCCN3CCCC3C2)c2ncccc2c1` (stereo not given) showed a Percent Effect of 62.9%. In the case of `COc1ccc(CCN)cc1-c1ccc(C(N)=O)cc1`, the Percent Effect is reported as 71.8%. Work on `CNc1ncccc1CN1CCN2CCN(C)CC2C1` (stereo not given) yielded a Percent Effect of 6.33%. Work on `CCNCCc1nc2cc(F)ccc2[nH]1` yielded a Percent Effect of 25.8%. For `COc1ccc2c(c1)c(C(=O)Nc1nnn[nH]1)cn2C`, the Percent Effect was 18.8%. Compound `O=C1[C@@H]2CCN(C3CCC3)C[C@@H]2OCCN1Cc1ccncc1` has a Percent Effect of 17.2%. Compound `CNCCc1nc2cc(F)ccc2[nH]1` has a Percent Effect of 55.3%. For `COc1ccc(CCN)cc1-c1ccc(S(C)(=O)=O)cc1`, the Percent Effect was 23.9%. Work on `CNCCc1nc2cc(Cl)ccc2[nH]1` yielded a Percent Effect of 14.6%. In the case of `Cc1noc(C)c1CN1CC[C@H]2OCC[C@@]2(C(=O)N2CCCO2)C1`, the Percent Effect is reported as 17.6%. Work on `c1cnc(N2CCO[C@H]3CN(CC4CCOCC4)C[C@H]32)nc1` yielded a Percent Effect of 11.7%. In the case of `O=C1[C@H]2CN(CC3CC3)C[C@H]2CN1c1ccsc1`, the Percent Effect is reported as 3.01%. `COc1ccc(CCN)cc1-c1ccc(O)cc1` gave a Percent Effect of -4.22%. For `CN1C(Cn2cccn2)C[C@@H]2CN(Cc3cccnc3)CC[C@@H]21` (stereo not given in full), the Percent Effect was 13.7%. In the case of `Cc1cccc2cc(CN3CCCN4CCC[C@H]4C3)c(=O)[nH]c12`, the Percent Effect is reported as 17.5%.
